Common to all, as to test: NCI-60 one-dose screen, 48 h (100 = growth as untreated, 0 = no growth, -100 = all killed)
Common to all, as to details: 10 µM unless noted

Assay [1] relates to HCT-15 colon.
The test system of assay [2] is HT29 colon.
Assay [3] relates to SNB-75 CNS.
Assay [4] has as its system SNB-19 CNS.
Assay [5] deals with U251 CNS.
For assay [6], the system named is PC-3 prostate.
Assay [7] deals with SK-MEL-5 melanoma.
Assay [8] deals with UACC-62 melanoma.
The subject of assay [9] is LOX IMVI melanoma.
Assay [10] relates to SK-MEL-28 melanoma.
Assay [11] deals with SK-MEL-2 melanoma.
Assay [12] has as its system EKVX NSCLC.
The subject of assay [13] is SN12C renal.
Assay [14] deals with UO-31 renal.
Assay [15] deals with TK-10 renal.
For assay [16], the system named is ACHN renal.
In assay [17] the test system is A498 renal.
Assay [18] relates to CCRF-CEM leukemia.
The subject of assay [19] is MOLT-4 leukemia.
Assay [20] has as its system CAKI-1 renal.

About 83,000 compounds went through this panel and 20% of them were active in at least one assay; those are over-represented in the sample as a whole.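 A percent growth of 40 corresponds to 60% growth inhibition; 0 means no net growth; -100 means all cells died. Active threshold: below 10.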 A number with no mark means an inactive call. The source made the active and inactive calls.

Turning to `CCc1cccc2c3c(sc12)C(c1ccc(Cl)cc1)C(C#N)=C(/N=C/c1ccc(Cl)cc1)O3` (stereo not given), the growth in assay [1] is 25%; in assay [2] it was 7.88% (active); in assay [3], -13.9% (active); in assay [4], 20.1%; in assay [5], 20.5%; in [6], 16.5%. The growth in assay [7] is 14.5%; in assay [8], 10.7%; in assay [9], 26.5%; in [10], 56.7%; in assay [11], 31%; in [12] it was 45.8%. For the same compound, the growth in [13] is 33.9%; in [14], 39.9%; in assay [15] it was 56.4%; in assay [16], 41.7%; in assay [17] it was -4.9% (active); in assay [18] it was 13%. Also, the growth in assay [19] was 30.2%.
Turning to `N#Cc1cccc(CN2CCC3=C(C2)C(=O)N(Cc2ccc(Cl)cc2)C2=NCCN23)c1`, the growth in [1] is 17.3%; in [2] it was 30.8%; in assay [3] it was 60.9%; in [4] it was 23.7%; in [5], 23.3%; in assay [6] it was 24.1%. For the same compound, the growth in assay [7] was 13.1%; in assay [8], 29.9%; in [9] it was 47.5%; in assay [10] it was 48.3%; in assay [11] it was 39.5%; in [12], 26.8%. Further, the growth in assay [13] was 23.9%; in assay [14], 35.5%; in assay [15], 52.3%; in assay [16], 33.2%; in assay [17], 15%; in [18] it was 33.1%. Moreover, the growth in assay [19] was 53.2%.
Regarding `C=C(C=O)[C@@H]1CC[C@]2(C)[C@H](CC=C3[C@H]4[C@@H](C)[C@H](C)CC[C@]4(C(=O)OC)CC[C@]32C)[C@@]1(C)CCC#N`, the growth in assay [1] was -55% (active); in assay [2], -37.4% (active); in assay [3], 67.6%; in [4], 25.2%; in [5], 5.57% (active); in assay [6], 9.4% (active). Also, the growth is -98% (active) in assay [7]; -31.9% (active) in assay [8]; -86.1% (active) in assay [9]; -39.4% (active) in [10]; -27.6% (active) in assay [11]; 15.2% in [12]. In addition, the growth in assay [13] was 12.9%; in assay [14] it was -83.5% (active); in [15], 35.7%; in [16] it was -71.9% (active); in assay [17], 81.1%; in [18] it was 10.7%. Moreover, in assay [19], the growth is 1.4% (active).
For the compound `COc1c(N2CC3CCCNC3C2)c(F)cc2c(=O)c(C(=O)N/N=C/c3ccc(Br)cc3)cn(C3CC3)c12` (stereo not given), the growth in assay [1] is 1.76% (active); in assay [2] it was 13.6%; in assay [3], 103%; in assay [4], 88.3%; in [5], 86.9%; in assay [6] it was 65.1%. Moreover, the growth in assay [7] was 84%; in assay [8] it was 43%; in assay [9] it was -73.5% (active); in assay [10], 86.2%; in assay [11] it was 100%; in assay [12], 90.4%. Besides, the growth is 78.8% in assay [13]; 60.5% in [14]; 121% in assay [15]; 89.2% in assay [16]; 74.3% in [17]; 55.3% in [18].
As for `COC[C@]12CCC(C)(C)C[C@H]1C1=CC[C@@H]3[C@@]4(C)CCCNC(C)(C)[C@@H]4CC[C@@]3(C)[C@]1(C)CC2`, the growth is -86.5% (active) in assay [1]; -28% (active) in assay [2]; 12% in assay [3]; -2.59% (active) in assay [4]; -58.1% (active) in [5]; 0.7% (active) in assay [6]. Also, the growth in assay [7] was -98.1% (active); in assay [8], -74% (active); in [9], -94.6% (active); in assay [10], -79.4% (active); in assay [11], 35.2%; in assay [12], -83.4% (active). The growth in assay [13] is 29.9%; in assay [14], -50.2% (active); in assay [15] it was 64.7%; in assay [16], -10.6% (active); in [20] it was -29.4% (active); in assay [17], 37.1%. In addition, the growth in assay [19] is -35% (active).
Turning to `COc1ccc2c(c1)c(CC(=O)[Se]CC(=O)O)c(C)n2C(=O)c1ccc(Cl)cc1`, the growth in assay [1] was 93%; in assay [2] it was 75.5%; in assay [3], 101%; in assay [4], 40.7%; in [5] it was 62%; in assay [6] it was 93.8%. In addition, the growth was 56.7% in [7]; 63.6% in assay [8]; 72.1% in assay [9]; 90.3% in assay [10]; 102% in assay [11]; 103% in assay [12]. In addition, the growth in assay [13] was 58.5%; in assay [14], 94.4%; in [15], 104%; in assay [16] it was 103%; in assay [17] it was 69.3%; in assay [18] it was 94.6%. Moreover, the growth in assay [19] is 99.8%.
Take `CC(=O)c1cc(C(=O)c2ccc(Br)cc2)n2cc(C)cc(C)c12`: the growth in assay [1] is 74.6%; in assay [2], 94.9%; in assay [3], 89.8%; in assay [4], 90.5%; in assay [5] it was 101%; in assay [6], 87.1%. For the same compound, the growth in assay [7] was 66.3%; in [8], 82.6%; in assay [9] it was 86.3%; in assay [10], 92.4%; in [11] it was 102%; in assay [12] it was 71.7%. For the same compound, the growth in [13] was 90.8%; in [14] it was 84.8%; in assay [15], 103%; in assay [16] it was 98.9%; in assay [17], 76.8%; in assay [18] it was 97%. In [19], the growth is 87%.
For the compound `NC(N)=Nc1ccc(Oc2cccc(NC(N)=Nc3ccc(Cl)c(C(F)(F)F)c3)c2)cn1`, the growth was 85.8% in assay [1]; 28.9% in assay [2]; 69.3% in assay [3]; 16.6% in assay [4]; 25.6% in assay [5]; 13.4% in [6]. The growth is 31.9% in assay [7]; 40.2% in [8]; -59.8% (active) in assay [9]; 61.6% in [10]; 59.5% in assay [11]; 65.5% in [12]. Besides, the growth was 25.2% in assay [13]; 78.9% in [14]; 69.3% in assay [15]; 88.3% in assay [16]; 36.7% in assay [17]; 23.9% in [18].
